Activity calls are given as the source filed them.
How the values were obtained:
[1] = optical density shifts of acrAB sulA E. coli – strain DRC41, OD650, 48 h, E. coli filamentation inducer project, primary screen (AID 1152); settings: higher = more signal, called active from +8 up or from −8 down;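 note: E. coli MC1000 strain DRC41 lacking acrAB efflux pump and sulA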
[2] = probe aLefty1 binding on compound microarray – biochemical, small-molecule microarray, 635/667 nm fluorescence, primary screen (AID 1153); settings: higher = more signal;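 note: score merges spot fluorescence with signal-to-noise ratio from the scanned slide images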
[3] = plasmodial surface anion channel blockers, osmotic lysis – cell-based, P. falciparum Indochina, OD700, 1 h, primary screen (AID 1154); settings: P. falciparum Indochina infected RBC osmotic lysis, higher = more signal, called active from +8 up or from −8 down
[4] = plasmodial surface anion channel blockers, osmotic lysis – cell-based, P. falciparum Indochina, OD700, 2 h, primary screen (AID 1155);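 note: lysis reports solute entry through the parasite surface anion channel PSAC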; settings: P. falciparum Indochina infected erythrocytes, higher = more signal, called active from +8 up or from −8 down
[5] = changes in parasitized red cell lysis, either direction – P. falciparum Indochina, OD700, 3 h, PSAC antagonist project, primary screen (AID 1156); settings: P. falciparum-infected erythrocytes, osmotic lysis, higher = more signal, called active from +8 up or from −8 down
[6] = plasmodial surface anion channel blockers, osmotic lysis – cell-based, P. falciparum Indochina, OD700, 18 h, primary screen (AID 1157); settings: P. falciparum Indochina infected erythrocytes, osmotic lysis OD700, 18 h; higher = more signal, called active from +8 up or from −8 down
[7] = S6 kinase pathway phospho-S6 level changes – cell-based, A549, cytoblot, luminescence, serum-stimulated, primary screen (AID 1158); settings: 5 h, higher = more signal;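 note: serum-stimulated A549 lung adenocarcinoma cells; signal is phosphorylated S6 detected by cytoblot immunostaining with HRP secondary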
[8] = target: NADPH oxidase 2 (Homo sapiens) (UniProt P04839); experiment: compounds shifting NOX2 Amplex Red fluorescence – cell-based, HEK293-NOX2, PMA-stimulated, NOX inhibitor project, primary screen (AID 1159); settings: 45 min, higher = more signal, called active from +8 up or from −8 down; note: test concentration not given here
[9] = target: NADPH oxidase 4 (Homo sapiens) (UniProt Q9NPH5); experiment: compounds shifting NOX4 Amplex Red fluorescence – cell-based, HEK293-NOX4, tetracycline-induced, NOX inhibitor project, primary screen (AID 1160); settings: HEK293-NOX4, Amplex Red H2O2 fluorescence, 45 min; higher = more signal, called active from +8 up or from −8 down
[10] = target: NADPH oxidase 5 (Homo sapiens) (UniProt Q96PH1); experiment: compounds shifting NOX5 Amplex Red fluorescence – cell-based, HEK293-NOX5, NOX inhibitor project, primary screen (AID 1161); settings: HEK293-NOX5, ionomycin, 45 min, higher = more signal
[11] = compound effects on lung adenocarcinoma cell viability – A549, calcein-AM fluorescence, 48 h, basal, profiling panel (AID 1162); settings: higher = more signal; note: test concentration not given here
[12] = compound effects on differentiated 3T3-L1 adipocyte viability – cell-based, 3T3-L1 adipocytes, calcein-AM fluorescence, 48 h, basal, profiling panel (AID 1163); settings: 3T3-L1 adipocytes viability, higher = more signal; note: test concentration not given here
[13] = compound effects on hepatocellular carcinoma cell viability – HepG2, calcein-AM fluorescence, 48 h, basal, profiling panel (AID 1164); settings: higher = more signal; note: test concentration not given here
[14] = compound effects on multiple myeloma cell viability – MM1S, calcein-AM fluorescence, 48 h, basal, profiling panel (AID 1165); settings: higher = more signal;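 note: viability of MM1S multiple myeloma cells under basal unstimulated conditions; test concentration not given here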
[15] = calcein-AM signal in unstimulated myeloma cells – cell-based, calcein-AM fluorescence, 48 h, PK04 Diversity Set, profiling panel (AID 1166); settings: RPMI8226 myeloma viability, higher = more signal;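 note: cells grown under basal conditions without added stimulus; test concentration not given here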
[16] = JC-1 mitochondrial signal, unstimulated HepG2 cells – cell-based, JC-1 fluorescence, 24 h, 100 nL compound, profiling panel (AID 1167); settings: HepG2 mitochondrial potential, higher = more signal; note: test concentration not given here
[17] = JC-1 mitochondrial signal, unstimulated adipocytes – cell-based, JC-1 fluorescence, 3T3-L1 adipocytes, 24 h, 100 nL compound, profiling panel (AID 1168); settings: JC-1 mitochondrial fluorescence, higher = more signal, called active from +8 up or from −8 down; note: test concentration not given here
[18] = JC-1 mitochondrial signal, unstimulated myeloma cells – cell-based, JC-1 fluorescence, RPMI8226, 24 h, 100 nL compound, profiling panel (AID 1169); settings: JC-1 mitochondrial potential fluorescence, higher = more signal; note: test concentration not given here
[19] = JC-1 mitochondrial signal, unstimulated MM1S myeloma – cell-based, JC-1 fluorescence, 24 h, 100 nL compound, profiling panel (AID 1170); settings: MM1S mitochondrial potential, higher = more signal; note: test concentration not given here
[20] = resazurin metabolic signal in A549 cells – cell-based, resazurin fluorescence, 24 h, PK04 Diversity Set, profiling panel (AID 1171); settings: A549 viability, higher = more signal, called active from +8 up or from −8 down; note: test concentration not given here

Sequence of NADPH oxidase 5 (Homo sapiens) (Q96PH1 whole entry, looked up): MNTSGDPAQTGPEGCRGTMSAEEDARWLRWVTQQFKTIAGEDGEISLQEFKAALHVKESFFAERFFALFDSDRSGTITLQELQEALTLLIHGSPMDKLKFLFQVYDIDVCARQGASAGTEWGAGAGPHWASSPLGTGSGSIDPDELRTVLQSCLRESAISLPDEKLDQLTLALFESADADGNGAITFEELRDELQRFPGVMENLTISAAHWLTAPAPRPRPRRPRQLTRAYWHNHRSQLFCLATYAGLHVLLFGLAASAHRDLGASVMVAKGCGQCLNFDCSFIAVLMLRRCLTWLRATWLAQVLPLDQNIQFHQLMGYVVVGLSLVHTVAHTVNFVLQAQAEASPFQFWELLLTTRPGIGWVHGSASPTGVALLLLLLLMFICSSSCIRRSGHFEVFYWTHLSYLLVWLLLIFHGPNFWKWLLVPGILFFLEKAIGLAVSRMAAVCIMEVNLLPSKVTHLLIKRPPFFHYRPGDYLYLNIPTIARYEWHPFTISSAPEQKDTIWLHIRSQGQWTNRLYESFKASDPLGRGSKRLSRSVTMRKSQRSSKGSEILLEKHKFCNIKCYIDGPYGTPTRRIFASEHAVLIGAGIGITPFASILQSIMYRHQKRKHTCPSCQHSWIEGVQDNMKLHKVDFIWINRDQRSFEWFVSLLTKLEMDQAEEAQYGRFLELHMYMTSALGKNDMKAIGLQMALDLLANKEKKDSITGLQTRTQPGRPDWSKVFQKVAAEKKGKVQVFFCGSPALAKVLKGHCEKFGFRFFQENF
Sequence of NADPH oxidase 4 (Homo sapiens) (Q9NPH5 whole entry, looked up): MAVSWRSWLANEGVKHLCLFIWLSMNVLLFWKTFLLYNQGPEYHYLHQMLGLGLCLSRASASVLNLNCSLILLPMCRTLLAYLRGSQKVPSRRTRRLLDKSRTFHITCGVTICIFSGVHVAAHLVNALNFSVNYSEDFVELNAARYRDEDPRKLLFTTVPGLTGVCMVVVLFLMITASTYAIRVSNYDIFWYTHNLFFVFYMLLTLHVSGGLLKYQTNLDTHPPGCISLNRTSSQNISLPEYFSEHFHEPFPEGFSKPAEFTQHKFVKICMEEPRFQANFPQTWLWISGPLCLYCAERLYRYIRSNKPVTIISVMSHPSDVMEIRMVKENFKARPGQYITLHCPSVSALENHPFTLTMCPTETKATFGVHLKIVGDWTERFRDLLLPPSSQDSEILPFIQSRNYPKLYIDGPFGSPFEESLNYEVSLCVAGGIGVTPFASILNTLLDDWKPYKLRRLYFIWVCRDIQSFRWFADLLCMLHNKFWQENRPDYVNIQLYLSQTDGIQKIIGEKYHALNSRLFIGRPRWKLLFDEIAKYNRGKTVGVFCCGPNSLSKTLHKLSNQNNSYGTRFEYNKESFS
Sequence of NADPH oxidase 2 (Homo sapiens) (P04839 whole entry, looked up): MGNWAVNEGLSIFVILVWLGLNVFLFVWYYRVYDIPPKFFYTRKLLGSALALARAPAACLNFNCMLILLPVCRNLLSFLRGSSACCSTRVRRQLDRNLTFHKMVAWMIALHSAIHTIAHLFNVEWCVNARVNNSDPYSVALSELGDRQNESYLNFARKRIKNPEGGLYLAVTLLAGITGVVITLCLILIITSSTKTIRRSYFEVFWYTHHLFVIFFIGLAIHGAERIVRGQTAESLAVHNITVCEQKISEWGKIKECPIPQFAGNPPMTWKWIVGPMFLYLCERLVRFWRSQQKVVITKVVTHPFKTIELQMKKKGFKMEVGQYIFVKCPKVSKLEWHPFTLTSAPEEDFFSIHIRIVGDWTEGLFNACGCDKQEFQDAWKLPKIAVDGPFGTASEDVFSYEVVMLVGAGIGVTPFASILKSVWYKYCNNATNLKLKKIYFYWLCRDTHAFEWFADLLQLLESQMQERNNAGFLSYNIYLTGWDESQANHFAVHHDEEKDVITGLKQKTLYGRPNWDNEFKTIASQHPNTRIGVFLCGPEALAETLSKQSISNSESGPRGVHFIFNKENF

Compound | z-score [1] | composite z-score [2] | z-score [3] | z-score [4] | z-score [5] | z-score [6] | z-score [7] | z-score [8] | z-score [9] | z-score [10] | z-score [11] | z-score [12] | z-score [13] | z-score [14] | z-score [15] | z-score [16] | z-score [17] | z-score [18] | z-score [19] | z-score [20]
CC(=O)OC[C@H]1O[C@H](CC=NOC(C)CN2CCCc3nc(C)c(C)cc32)C=C[C@@H]1OC(C)=O (stereo not given in full) | 0.134 (inactive) | -0.0222 | 1.3 (inactive) | 0.674 (inactive) | 0.594 (inactive) | 0.588 (inactive) | -0.597 | -2.12 (inactive) | -2.2 (inactive) | -0.898 | -0.234 | 0.114 | -0.806 | -2.94 | -0.639 | -0.706 | 0.264 (inactive) | -0.131 | -0.188 | -0.135 (inactive)
CO[C@H]1COC(=O)CCC[C@H](C)[C@@H](OC)COC(=O)CC=C[C@@H]1C | 0.0226 (inactive) | -0.17 | -1.29 (inactive) | -1.22 (inactive) | -0.315 (inactive) | -2.45 (inactive) | -0.279 | -0.123 (inactive) | -0.0115 (inactive) | 0.344 | 0.0792 | 0.751 | 0.205 | 0.105 | 0.471 | -0.503 | -0.713 (inactive) | -0.483 | -0.866 | 0.0382 (inactive)
CCOC(=O)[C@H](CC(C)C)NC(=O)CCC1CC(OC(=O)NCCc2ccc(F)cc2)CC2(CCCC(COC(=O)NCCCN3CCCC3=O)O2)O1 (stereo not given in full) | -0.237 (inactive) | -0.28 | 1.3 (inactive) | 0.0591 (inactive) | -0.172 (inactive) | -0.194 (inactive) | 0.181 | 0.575 (inactive) | 0.775 (inactive) | 0.802 | 0.332 | -1.03 | 0.0317 | -0.528 | -1.8 | -0.556 | -0.139 (inactive) | -0.912 | 0.131 | 0.601 (inactive)
O=C1[C@H]2[C@H]3[C@H](O)[C@H](O)CC(=NOC[C@@H](O)COCc4ccco4)[C@@H]3CC[C@H]2C(=O)N1C1CCCCC1 | 0.38 (inactive) | 0.0616 | 7.07 (inactive) | 0.409 (inactive) | 0.347 (inactive) | 0.329 (inactive) | -0.9 | -0.0721 (inactive) | 0.721 (inactive) | 0.475 | 0.0095 | 0.272 | 0.444 | 0.0224 | -0.002 | -0.82 | -0.181 (inactive) | -0.422 | -0.891 | 0.014 (inactive)
CON=C[C@@H](OC)[C@H](C)C=CCC(=O)OC | -2.24 (inactive) | -0.316 | 0.0283 (inactive) | 0.325 (inactive) | -0.779 (inactive) | 0.22 (inactive) | 0.279 | 0.592 (inactive) | 0.358 (inactive) | -0.945 | -0.0933 | -0.105 | 0.262 | 0.253 | 0.205 | -0.34 | -1.2 (inactive) | 0.673 | 0.856 | 0.213 (inactive)
O=C1[C@H]2[C@H]3[C@H](O)[C@H](O)CC(=NOC[C@@H](O)COCc4ccco4)[C@@H]3CC[C@H]2C(=O)N1Cc1ccccc1 | 0.119 (inactive) | 0.185 | 28.6 (active) | 4.72 (inactive) | 0.618 (inactive) | 1.21 (inactive) | -0.585 | -1.69 (inactive) | -0.3 (inactive) | -0.858 | -0.355 | -0.886 | -0.297 | 0.727 | 0.693 | -0.083 | -0.278 (inactive) | -0.271 | -0.782 | 1.06 (inactive)
CC(=O)OC[C@H]1O[C@H](CCON=C(C)CCN2CCCc3nc(C)c(C)cc32)C=C[C@@H]1OC(C)=O | 0.198 (inactive) | 0.0861 | 2.13 (inactive) | 1.25 (inactive) | 0.872 (inactive) | 0.489 (inactive) | -1.17 | 0.152 (inactive) | 0.11 (inactive) | 0.207 | 0.235 | -0.9 | -0.667 | -1.85 | -1.27 | -0.689 | -0.805 (inactive) | 1.03 | -0.033 | -0.221 (inactive)
COC(=O)[C@H](C)NC(=O)CCC1CC(OC(=O)NCc2cccc3ccccc23)CC2(CCCC(COC(=O)NCCCN3CCCC3=O)O2)O1 (stereo not given in full) | -3.55 (inactive) | 0.582 | 0.381 (inactive) | 0.397 (inactive) | 0.0085 (inactive) | 0.246 (inactive) | -0.463 | -0.383 (inactive) | -0.0825 (inactive) | -0.075 | 0.278 | -0.172 | 0.488 | 0.145 | -0.0813 | 0.24 | 0.338 (inactive) | -0.344 | -0.394 | 0.44 (inactive)
OC[C@H]1O[C@H](C#Cc2ccccc2)C=C[C@@H]1O | 0.402 (inactive) | -0.425 | 1.74 (inactive) | 0.803 (inactive) | 0.802 (inactive) | 0.784 (inactive) | -0.0359 | -0.178 (inactive) | 0.662 (inactive) | 1.33 | -0.259 | 0.0466 | 0.457 | -3.41 | -1.26 | 0.552 | -0.397 (inactive) | 0.607 | -0.673 | -0.852 (inactive)
CCOC(=O)[C@H](Cc1ccccc1)NC(=O)CCC1CC(OC(=O)NCc2ccc3c(c2)OCO3)CC2(CCCC(COC(=O)NCCOC)O2)O1 (stereo not given in full) | -0.11 (inactive) | -0.0428 | -1.89 (inactive) | -1.39 (inactive) | 0.61 (inactive) | -1.67 (inactive) | 2.53 | 0.195 (inactive) | -0.931 (inactive) | -2.16 | 0.58 | -0.182 | -0.971 | 1.05 | -1.56 | 0.724 | -0.844 (inactive) | -0.817 | -1.37 | 0.32 (inactive)
COC(=O)[C@H](C)NC(=O)CC=C[C@@H](C)[C@@H]1C=C[C@H](O)[C@@H](CO)O1 | 0.645 (inactive) | -0.269 | -0.488 (inactive) | 0.544 (inactive) | -0.0002 (inactive) | 0.0748 (inactive) | 0.244 | 0.534 (inactive) | 0.62 (inactive) | -0.231 | -0.244 | -0.586 | 0.583 | 0.203 | -0.859 | -0.627 | -1.04 (inactive) | 0.685 | -0.463 | -0.521 (inactive)
C#CCCCON=C1[C@H]2CCn3c(=O)n(Cc4cc5c(cc4Cl)OCO5)c(=O)n3[C@H]2[C@H](O)[C@@H]2O[C@H]12 | -0.248 (inactive) | -0.101 | 0.649 (inactive) | 0.581 (inactive) | 0.579 (inactive) | 0.035 (inactive) | -0.345 | -0.331 (inactive) | 0.367 (inactive) | -0.275 | 0.328 | -0.237 | 0.484 | -0.0822 | 0.644 | -0.663 | -1.1 (inactive) | -0.123 | 0.00911 | -0.188 (inactive)

— PubChem BioAssay
